HCV inhibitor – blocks hepatitis C virus; Huh7.5.1 HCVcc-Cre infection, luciferase reporter, 44 h; Potency, µM (highest dose often 41.8 µM), without a hit: at the highest dose activity change, negative = inhibition, actives largely listed as inhibitors; 340,000 compounds, 3.4% hits; note: potency is the fitted concentration of half-maximal effect
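A cell-based infection assay in which seeded cells (1,000 per well) receive test compound after 4 h, are inoculated with HCVcc-Cre at approximately 0.5 moi, and are incubated 44 h before luminescence detection.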
Lassa entry inh – Lassa virus entry inhibition | Potency, µM (highest dose often 37.9 µM), for the others: at the highest dose activity change, negative = inhibition, hits mostly inhibitors | AID 540256 | 300,000 compounds, 1.2% hits | Lassa virus pseudotype entry inhibition, cell reporter; calls by dose curve; tested in HEK293 cells; note: potency is the fitted concentration of half-maximal effect; nearly all actives have a fitted effect of over 50% in size
Pf growth 96h – P. falciparum growth inhibition at 96 hours. P. falciparum luciferase reporter growth, 96 h. Potency, µM (series often up to 28.7 µM), without a hit: top-dose activity change, negative = inhibition, hits mostly inhibitors. 320,000 compounds, 6.9% hits. AID 504834; note: potency is the fitted concentration of half-maximal effect
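Readout is luminescence from an integrated firefly luciferase in P. falciparum. Red cells, 2% hematocrit and 0.05% parasitemia final, were cultured with compound through two parasite generations (96 hours) at 37 C, 5% CO2.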
Pf growth 48h – P. falciparum growth inhibition at 48 hours (one generation). AID 504832. 310,000 compounds, 5.9% hits. Potency, µM (titrated, usually from 28.7 µM), inactives show top-dose activity change, negative = inhibition, actives largely listed as inhibitors. P. falciparum luciferase growth in erythrocytes, 48 h; note: potency is the fitted concentration of half-maximal effect
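Luciferase-expressing P. falciparum in infected erythrocytes (2% hematocrit, 0.1% parasitemia final) in RPMI 1640/0.5% Albumax were exposed to compound for 48 hours at 37 C, 5% CO2; growth read as luminescence.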
MARV entry inh – Marburg virus entry inhibition | Marburg virus pseudotyped entry inhibition, cell reporter | Potency, µM (top dose mostly 37.8 µM), inactives show at the top dose activity change, negative = inhibition, hits mostly inhibitors | AID 540276 | 300,000 compounds, 1.8% hits; calls by dose curve; tested in HEK293 cells; note: potency is the fitted concentration of half-maximal effect
HCMV inh – human cytomegalovirus inhibition | HFF cells, HCMV-luciferase reporter, 72 h; stronger effect = lower value | 410,000 compounds, 4.5% hits | AID 1259415 | activity change, negative = inhibition, % at 57.5 µM; in the data active = activity change below about -60%; inconclusive = no clear call, values can overlap the other calls; inactive = above about -39%
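Cell-based, HFFs, 1000 cells/well, 16 h 37C; cpds in DMSO + HCMV-luc, MOI 1 PFU/cell; 72 h 37C; OneGlo luminescence after 5 min RT; norm. to buffer vs Salinomycin 10uM.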
An asterisk follows results filed as active; ? = inconclusive; . = no result shown; [ ] = dose if it differs, or a comment. This is a sample that favours compounds with a hit; in the whole collection about 14% have one here. Unless noted, calls come from the whole dose curve; as a rule, active = well fitted inhibition curve with a large enough effect; inconclusive = small, poorly fitted or top-dose-only effect, or another doubt; inactive = no such curve, though single readings can be large or run the other way. % is set by controls: 0 for no effect and ±100 for the full control effect.

SMILES	HCV inhibitor	Lassa entry inh	Pf growth 96h	Pf growth 48h	MARV entry inh	HCMV inh
CN1CCc2cccc3c2[C@@H]1Cc1ccc(O)c(O)c1-3	0.9%[8.37 µM]	-18.6%	2.62µM*	2.62µM*	?	.
COC(=O)[C@@]12C[C@@H](CC(=O)NCc3cccc(C(F)(F)F)c3)C(=O)N(Cc3ccccc3)C1=CCC(C)(C)C2	.	.	.	.	.	-17.8
Cc1ccc(C(=O)O/N=C(\N)c2ccccn2)c(Cl)c1	-27.9%	.	?	?	.	-80.4*
COc1cc(O)c(C(CC(=O)N2CCCC2)c2ccc(N(C)C)cc2)c(OC)c1 (centres undefined)	10.9%	.	-23.9%	?	.	-6.0
CCSc1nnc(NC(=O)CSc2nc3c(c(=O)n2C)SC(C)C3)s1 (centres undefined)	?	13.6%	0.0%	11.7µM*	-18.7%	-85.5*
CC(=O)N1N=C(c2ccco2)CC1c1ccc(C)cc1 (centres undefined)	0.4%	24.0%	25.6%	10.8%	?	-15.7
CCN(CC)S(=O)(=O)c1ccc(N2CCOCC2)c(NC(=O)c2ccc(=O)[nH]c2)c1	10.2%	?	.	.	-0.2%[46.1 µM]	49.5
COc1cccc(NC(=O)C2CCCN(S(=O)(=O)c3cn(C(C)C)cn3)C2)c1 (centres undefined)	.	5.1%[46.1 µM]	.	.	.	7.9
Cc1ccc(NC(=O)CSc2nc3nccnc3c(=O)n2CCc2c[nH]c3ccccc23)c(C)c1	.	2.6%[46.1 µM]	.	.	.	2.3
O=c1[nH]c(Cc2ccccn2)nc2scc(-c3ccccc3Cl)c12	?	-1.3%[46.1 µM]	?	?	7.8%[46.1 µM]	-83.1*
O=C1COc2ccc(C(=O)/C=C/c3ccccc3)cc2N1	-0.2%	?	0.6%	22.0%	6.5%	-83.8*
CCOc1ccc(C(=O)CSc2nnc3cc(C)c4ccccc4n23)cc1	.	24.5%[46.1 µM]	.	.	26.8%[46.1 µM]	-0.4
O=C(Oc1cccc2cccnc12)c1ccco1	?	1.3%	1.31µM*	?	-0.9%	-17.9
CC(C)Oc1ccc(/C=C/C(=O)NCC2COc3ccccc3O2)cc1 (centres undefined)	-8.3%	?	8.3%	16.4%	?	10.0
COc1ccc(CCNC(=O)c2cc3cc(F)ccc3nc2C)cc1OC	?	-13.0%[46.1 µM]	.	.	-1.0%[46.1 µM]	?
Cc1ccccc1NC(=O)c1ccc(NC(=O)C2CC(=O)OC23CCCCC3)cc1 (centres undefined)	4.3%	-24.1%	27.0%	13.1µM*	19.2%[46.1 µM]	-11.1
CCN1CCN(c2ccc(N)cc2C)CC1	-11.9%	0.5%	?	?	?	78.9
Cc1ccc(N(C)S(=O)(=O)c2cc(-c3cnc(C4CC4)o3)ccc2C)cc1	3.16µM*	?	7.0%	?	?	-17.7
Cc1ccc2nc(COc3cccc(NC(=O)COc4ccc(F)cc4)c3)cc(=O)n2c1	.	?	.	.	.	23.1
O=C1S/C(=C\c2ccc(N3CCOCC3)o2)C(=O)N1c1ccccc1	31.6µM*	18.0%	55.4%	-16.0%	?	44.7
CCOc1ccc(-n2c(C)c(C(=O)O)c3cc(OC)ccc32)cc1	1.6%	?	9.3%	?	6.31µM*	?
C[C@H]1c2cccc(O)c2C(O)=C2C(=O)C3(O)C(O)=C(C(N)=O)C(=O)[C@@H](N(C)C)[C@@H]3[C@@H](O)[C@@H]21 (some centres undefined)	-11.6%	.	0.37µM*	4.65µM*	.	?
COC(=O)C1=C(c2cccc(C#N)c2)C[C@@H]2CC[C@H]1N2C(=O)NCc1cc(C)oc1C(F)(F)F	?	.	?	11.7µM*	.	-71.0*
CCc1nn(CC(=O)NCCCOC)c(=O)c2cc3ccccc3n12	.	.	.	.	-10.0%[46.1 µM]	9.1
COc1ccc(NC(=O)C2=C(C)Nc3nc(SCc4ccc(Cl)cc4)nn3C2c2cccc(OC)c2OC)cc1 (centres undefined)	.	-27.9%[46.1 µM]	.	.	.	?
SMILES	HCV inhibitor	Lassa entry inh	Pf growth 96h	Pf growth 48h	MARV entry inh	HCMV inh
O=C(CNC(=O)c1ccccc1)N/N=C/c1cc(Br)ccc1O	?	?	?	?	?	95.9
Cc1cc(NC(=O)CSc2nc3ccccc3c(=O)n2-c2ccccc2)no1	8.8%	2.4%	.	29.2%	?	17.7
CC1=C(C(=O)Nc2ccccc2C(=O)NC2CCC(C)CC2)SCCO1 (centres undefined)	5.0%	.	?	-16.7%	.	-34.1
O=C(CNC(=O)c1cccc(Br)c1)N/N=C/c1ccc[nH]1	3.16µM*	?	40.7%[1.15 µM]	448.3%	6.31µM*	?
O=C(CCS(=O)(=O)c1ccc(Br)cc1)Nc1ccc2c(c1)OCO2	3.9%	-0.1%	0.465µM*	0.6%	19.2%	50.8
CCCOc1ccc(-c2nc(SCc3ccccc3)[nH]c(=O)c2C#N)cc1OC	-3.7%	?	2.0%	?	-12.2%[46.1 µM]	-14.2
O=C(c1n[nH]c2ccccc12)N1CCN(S(=O)(=O)c2ccc3ccccc3c2)CC1	?	-8.3%	149.8%	?	2.5%	12.7
CN(Cc1ccccc1Br)C(=O)CSc1nnnn1C1CC1	-14.3%	.	3.29µM*	?	.	0.0
CCOC(=O)c1sc(NC(=O)CC)nc1C	2.1%	?	19.8%	-2.8%	1.6%[46.1 µM]	?
CCCCCCNC(=O)O[C@H]1Cn2c(=O)ccc(=O)n2[C@@H]2CN(S(=O)(=O)c3ccc(C)cc3)C[C@]12O	.	.	.	.	.	-89.0*
Nc1c(C(=O)OCc2ccccc2)c2nc3ccccc3nc2n1Cc1cccs1	?	2.9%	14.7µM*	.	-19.6%	-34.4
COC(=O)C1=C(c2ccc(F)cc2OCc2ccccc2)C[C@@H]2CC[C@H]1N2C(=O)NCCCOC(C)C	?	.	?	9.28µM*	.	-7.8
COc1ccc(C(=O)C2CCCN(Cc3cccn3-c3ccccn3)C2)c(OC)c1 (centres undefined)	?	?	?	?	?	-66.7*
O=C(c1cc(-c2ccc(Br)cc2)n[nH]1)N1CCN(C(=O)c2ccccc2Br)CC1	?	.	-15.4%	9.28µM*	.	?
CC(=O)N1N=C(c2ccco2)CC1c1ccc(Br)cc1 (centres undefined)	-5.6%	1.4%	10.4µM*	6.5%	2.7%	-3.9
Cc1nc(NC(=O)c2ccccc2)sc1-c1csc(NCc2ccccc2)n1	?	-23.7%	.	?	?	?
CSc1nncc(/C(C)=N\Nc2ccccc2)n1	-27.1%	-3.0%	-0.1%	49.4%	-16.6%	20.0
COC(=O)C1=C(c2ccccc2)C[C@@H]2CC[C@H]1N2C(=O)N1CCC(O)CC1	10.1%	.	.	.	.	-9.2
COC(=O)c1ccc(COc2ccccc2/C=C(\C#N)C(=O)Nc2c(C)cc(C)cc2C)cc1	?	?	?	?	?	-93.4*
N#Cc1c(SC(C(=O)O)c2ccccc2)nc2c(c1-c1cccs1)CCCC2 (centres undefined)	2.6%	1.9%	-5.0%	-12.7%	-4.6%[46.1 µM]	-20.5
O=c1ccn2c(n1)OC1CC2OC1COC(c1ccccc1)(c1ccccc1)c1ccccc1 (centres undefined)	.	.	.	.	.	-1.0
Cc1cc(O)c(C(C)C)cc1Cl	.	.	15.1µM*	?	.	.
CCSc1nnc(NC(=O)CSc2nc3c(c(=O)n2CC)SC(C)C3)s1 (centres undefined)	?	?	30.3%	?	?	-17.1

Screens deposited in PubChem by National Center for Advancing Translational Sciences (NCATS).
